From PubChem BioAssay

tested on: not listed separately; test: probe aNOTCH2 binding on compound microarray – biochemical, small-molecule microarray, 635/667 nm fluorescence, primary screen (AID 1121); settings: higher = more signal;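 note: score merges feature fluorescence read at 667 nm with its signal to noise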

SMILES | composite z-score
C=CCC(OC(C)=O)[C@@H]1[C@@H](N(Cc2ccc(-c3ccccc3)cc2)C(=O)Cc2ccc(OC)cc2)c2cc(OCCCO)ccc2N1C(=O)c1ccc2ccccc2n1 (stereo partly drawn) | -0.182
COC(=O)C(CC#Cc1ccc2c(c1)[C@]1(C(=O)N2)[C@H](C(=O)NC[C@H](O)c2ccccc2)[C@H]2C(=O)O[C@H](c3ccccc3)[C@H](c3ccccc3)N2[C@@H]1c1ccc(OCCO)cc1)C(=O)OC | 0.146
COc1ccc(C(O)C2C=CC3C(=O)N(c4ccccc4)C(=O)C3N2Nc2ccc([N+](=O)[O-])cc2)cc1OCc1ccccc1 (stereo not drawn) | 0.708
CC(=O)NCCCC[C@@H]1NC(=O)[C@@H]2C[C@H](C(=O)NCCCCN(C)C)[C@H](c3ccc(O)cc3)N2C1=O | -0.14
CC(C)C(=C=CC[C@H](O)c1cccc(OCCO)c1)C[C@H](O)COCc1ccccc1 | -0.0562
CC(C)C(=C=CC[C@@H](O)c1ccccc1OCCO)C[C@@H](O)c1ccccn1 | -0.111
O=C1O[C@@H](c2ccccc2)[C@@H](c2ccccc2)N2[C@@H](c3ccccc3OCCO)[C@]3(C(=O)Nc4ccc(C#CC5(O)CCCCCC5)cc43)[C@@H](C(=O)Nc3nc4ccccc4s3)[C@H]12 | -0.0904
C=CCN1C(=O)[C@]2(O[C@H](CCO)[C@@H]([Si](C)(C)c3ccc(OC)cc3)[C@@H]2C)c2cc(NC(=O)[C@H](C)O)ccc21 | -0.0666

target: Carbonic anhydrase 2 (Homo sapiens) (UniProt P00918); test: compounds binding carbonic anhydrase 2 – biochemical, small-molecule microarray, Alexa647-labelled CAII, profiling panel (AID 1122); settings: CAII-A647 binding fluorescence, higher = more signal

SMILES | composite z-score
CCCN1C(=O)[C@@]2(CCC(=O)OC(C)(C)C)N=C(c3ccc(OCCCO)cc3)O[C@H]2c2ccccc21 | 0.376
O=C(O)[C@H]1C[C@H]2C(=O)NCC(=O)N2[C@H]1c1ccc(O)cc1 | 0.688
CC(C)c1ccc(NN2C(C(O)c3ccc(N(C)C)cc3)C=CC3C(=O)N(c4ccccc4)C(=O)C32)cc1 (stereo not drawn) | 0.393
CCC[C@@H]1C=C(C(=O)O)[C@H](c2ccc(C)cc2)N1S(=O)(=O)c1ccc(C)cc1 | 0.799
CC(C)c1ccc(NN2C(C(O)c3c(F)cccc3Cl)C=CC3C(=O)N(c4ccccc4)C(=O)C32)cc1 (stereo not drawn) | 0.187
CC(C)=CCCC(C)=CC(O)C1C=CC2C(=O)N(c3ccccc3)C(=O)C2N1Nc1ccccc1 (stereo not drawn) | 0.646
COCC1=C2[C@@H](CCc3ccccc3)OB(O)C[C@@H]2[C@@H]2C(=O)N(Cc3ccccc3)C(=O)[C@@H]2C1 | 0.404
COC(=O)[C@@]1(Cc2ccc(OC)cc2)[C@H]2c3cc(C(=O)N4CCCC4)n(CCc4c[nH]c5cc(F)ccc45)c3C[C@H]2CN1C(=O)c1ccccc1 | 0.714
CC(C)N1CC=CC23O[C@@H]4C=CCOC(=O)[C@@H]4[C@H]2C(=O)N(CCO)[C@@H]3C1=O (stereo partly drawn) | 0.9
COC(=O)C(CC#Cc1ccc2c(c1)[C@]1(C(=O)N2)[C@H](c2ccc(OCCO)cc2)N2[C@H](c3ccccc3)[C@H](c3ccccc3)OC(=O)[C@H]2[C@@H]1C(=O)NC[C@H](O)c1ccccc1)C(=O)OC | 0.497
CC(C)NC(=O)[C@@]1(Cc2ccccc2I)c2ccccc2C(=O)N(Cc2ccccc2)[C@H]1c1ccc(CO)cc1 | 0.481
CCOC(=O)C[C@H]1[C@H](OC(=O)Cc2ccc3c(c2)OCO3)[C@@H](NC(=O)c2ccc(-c3ccccc3)cc2)c2cc(OCCCO)ccc2N1C(=O)c1ccccc1 | 0.364
CC(c1ccccc1)C(O)C1C=CC2C(=O)NC(=O)C2N1Nc1ccccn1 (stereo not drawn) | 0.531
COc1ccc(C#Cc2ccc3c(c2)[C@]2(C(=O)N3)[C@H](c3ccc(O)cc3)N3[C@H](c4ccccc4)[C@H](c4ccccc4)OC(=O)[C@H]3[C@@H]2C(=O)NC[C@H](O)c2ccccc2)cc1 | 0.295
O=C1O[C@H](c2ccccc2)[C@H](c2ccccc2)N2[C@H]1[C@@H](C(=O)O)[C@]1(C(=O)Nc3ccc(C#CC4(O)CCCCCC4)cc31)[C@H]2c1ccc(OCCO)cc1 | 0.672
NCCCCCCNC(=O)[C@H]1C[C@H]2C(=O)NCC(=O)N2[C@H]1c1cccc(OCCO)c1 | 0.536
C=CCOC(=O)[C@H]1[C@@H]2C(=O)O[C@@H](c3ccccc3)[C@@H](c3ccccc3)N2[C@@H](c2ccc(OCCOC(=O)[C@@H]3C[C@@H]4C(=O)NCC(=O)N4[C@@H]3c3ccc(O)cc3)cc2)[C@]12C(=O)Nc1ccccc12 | 0.475
[N-]=[N+]=Nc1ccccc1C[C@]1(C(=O)NCCN2CCOCC2)N=C(c2ccc(OCCCO)cc2)O[C@H]1c1ccccc1 | 0.597

SMILES | composite z-score
CC(C)N1C(=O)C[C@@](C(=O)NCc2ccccc2)(c2ccc([N+](=O)[O-])cc2)[C@H]1c1ccc(CO)cc1 | 0.702
O=C1OCCC/C=C\[C@H]2OC34C=CCN(Cn5nnc6ccccc65)C(=O)[C@H]3N(CCCCCO)C(=O)[C@@H]4C12 (stereo partly drawn) | 0.881
NCCCCCNC(=O)[C@H]1C[C@H]2C(=O)NCC(=O)N2[C@H]1c1cccc(OCCO)c1 | 0.429
CN1C=C(C(=O)OCCS(C)(=O)=O)C(C(=O)OCCS(C)(=O)=O)=CC(CCCO)=CC1C1CC1 (stereo not drawn) | 0.826
COCCOC(=O)N1C(=O)[C@@]2(c3cc(C#CC4=CCCCC4)ccc31)[C@H](C(=O)NC[C@H](O)c1ccccc1)[C@H]1C(=O)O[C@H](c3ccccc3)[C@H](c3ccccc3)N1[C@@H]2c1ccc(O)cc1 | 0.521
CCCCCCCCCCC(O)C1C=CC2C(=O)N(Cc3ccccc3)C(=O)C2N1n1cnnc1 (stereo not drawn) | 0.485
Cc1ccccc1C(O)C1C=CC2C(=O)N(C)C(=O)C2N1N1CCCCC1 (stereo not drawn) | 0.793
CC(=O)NCCCC[C@@H]1NC(=O)[C@@H]2C[C@H](C(=O)NCCCCCCNC(=O)CS)[C@H](c3ccc(O)cc3)N2C1=O | 0.597
C=CCOC(=O)[C@H]1[C@@H]2C(=O)O[C@@H](c3ccccc3)[C@@H](c3ccccc3)N2[C@@H](c2ccc(OCCOC(=O)[C@@H]3C[C@@H]4C(=O)N5CCC[C@H]5C(=O)N4[C@@H]3c3ccc(O)cc3)cc2)[C@]12C(=O)Nc1ccccc12 | 0.268
C=CCC(OC(C)=O)[C@@H]1[C@@H](N(Cc2ccc(-c3ccccc3)cc2)C(=O)Cc2ccc(OC)cc2)c2cc(OCCCO)ccc2N1C(=O)c1ccc2ccccc2n1 (stereo partly drawn) | 0.195
COC(=O)C(CC#Cc1ccc2c(c1)[C@]1(C(=O)N2)[C@H](C(=O)NC[C@H](O)c2ccccc2)[C@H]2C(=O)O[C@H](c3ccccc3)[C@H](c3ccccc3)N2[C@@H]1c1ccc(OCCO)cc1)C(=O)OC | 0.556
COc1ccc(C(O)C2C=CC3C(=O)N(c4ccccc4)C(=O)C3N2Nc2ccc([N+](=O)[O-])cc2)cc1OCc1ccccc1 (stereo not drawn) | 0.591
CC(=O)NCCCC[C@@H]1NC(=O)[C@@H]2C[C@H](C(=O)NCCCCN(C)C)[C@H](c3ccc(O)cc3)N2C1=O | -0.0303
CC(C)C(=C=CC[C@H](O)c1cccc(OCCO)c1)C[C@H](O)COCc1ccccc1 | 0.235
CC(C)C(=C=CC[C@@H](O)c1ccccc1OCCO)C[C@@H](O)c1ccccn1 | 0.738
O=C1O[C@@H](c2ccccc2)[C@@H](c2ccccc2)N2[C@@H](c3ccccc3OCCO)[C@]3(C(=O)Nc4ccc(C#CC5(O)CCCCCC5)cc43)[C@@H](C(=O)Nc3nc4ccccc4s3)[C@H]12 | 0.453
C=CCN1C(=O)[C@]2(O[C@H](CCO)[C@@H]([Si](C)(C)c3ccc(OC)cc3)[C@@H]2C)c2cc(NC(=O)[C@H](C)O)ccc21 | 0.56
